# From PubChem BioAssay (EPA / NIEHS)
# “And” between values parts separate entries of the source, which are not always exact repeats. Identical values can stand only once. Where a structure was tested more than once in an assay, its records may differ in their call. The source made the active and inactive calls. Rule for the calls: active = hit-call score of the fitted dose curve at least 0.9, where 1 is the maximum; inactive = score below 0.9.
# Read-out: Monokine induced gamma interferon (MIG), CXCL9 (gene 4283)
# Experiment: BSK_hDFCGF_MIG: BioMAP Diversity Plus: hDFCGF Assay for Monokine induced gamma interferon (MIG) Biomarker Activity (AID 2283063)
# Conditions: primary human foreskin fibroblasts; actives raise or lower the signal
# In short: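 MIG/CXCL9 measured by ELISA 24 h after dosing primary human skin fibroblasts. Activity fitted in both directions against DMSO controls. Cytotoxicity was checked in parallel cultures by SRB staining read at 560 nm.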
Compound,AC50,outcome
O=S(=O)(O)C(F)(F)C(F)(F)C(F)(F)C(F)(F)C(F)(F)C(F)(F)C(F)(F)C(F)(F)F,30 µM (active) and 50.4 µM (active),inactive
COP(=S)(OC)Oc1ccc(SC)c(C)c1,–,inactive
COC(=O)c1ccccc1CS(=O)(=O)NC(=O)Nc1nc(OC)cc(OC)n1,–,inactive
Oc1cc(Cl)ccc1Oc1ccc(Cl)cc1Cl,20.4 µM (active) and 14.1 µM (active) and 23.9 µM (active),–
OCCOc1ccccc1,–,inactive
ClC1C(Cl)C(Cl)C(Cl)C(Cl)C1Cl (stereo not drawn),–,inactive
CC(C)N(C(=O)COc1nnc(C(F)(F)F)s1)c1ccc(F)cc1,–,inactive

# Read-out: Matrix Metallopeptidase 1 (MMP1), MMP1 (gene 4312)
# Experiment: BSK_hDFCGF_MMP1: BioMAP Diversity Plus: hDFCGF Assay for Matrix Metallopeptidase 1 (MMP1) Biomarker Activity (AID 2283064)
# Conditions: primary human foreskin fibroblasts; actives raise or lower the signal
# In short: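 MMP1 levels quantified by ELISA 24 h after dosing human dermal fibroblast cultures, with parallel SRB total-protein staining for overt cytotoxicity. Data fitted in both directions against DMSO baseline.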
Compound,outcome,AC50
O=C(O)C(F)(F)C(F)(F)C(F)(F)C(F)(F)C(F)(F)C(F)(F)C(F)(F)F,inactive,–
CNC(=O)/C=C(\C)OP(=O)(OC)OC,inactive,–
CC1(c2ccc(Oc3ccccc3)cc2)OC(=O)N(Nc2ccccc2)C1=O (stereo not drawn),inactive,–
O=C(Nc1ccccc1)Nc1cnns1,inactive,–
COP(=S)(OC)Oc1ccc([N+](=O)[O-])cc1,inactive,–
CNC(=O)Oc1cccc(N=CN(C)C)c1,inactive,–
CCCN(CCOc1c(Cl)cc(Cl)cc1Cl)C(=O)n1ccnc1,inactive,–
COC(=O)c1ccccc1S(=O)(=O)NC(=O)Nc1nc(C)nc(OC)n1,inactive,–
Cc1cc(C)nc(NC(=O)NS(=O)(=O)c2ccccc2C(=O)OC2COC2)n1,inactive,–
CCC(C)(C)C(=O)OC1=C(c2ccc(Cl)cc2Cl)C(=O)OC12CCCCC2,–,7.8 µM (active)
CNC(=O)Oc1ccccc1OC(C)C,–,2.38 µM (active)
Clc1ccccc1-c1nnc(-c2ccccc2Cl)nn1,inactive,–
O=C1c2ccccc2C(=O)N1SC(Cl)(Cl)Cl,inactive,–
Cc1[nH]c(=O)n(C(C)(C)C)c(=O)c1Cl,inactive,–
C[C@H]1[C@H](c2ccc(Cl)cc2)SC(=O)N1C(=O)NC1CCCCC1,–,5.43 µM (active)
COC(=O)c1ccccc1S(=O)(=O)NC(=O)N(C)c1nc(C)nc(OC)n1,inactive,–
CCc1ccc(C(=O)NN(C(=O)c2cc(C)cc(C)c2)C(C)(C)C)cc1,inactive,–
CC[C@H](C)[C@H]1O[C@]2(C=C[C@@H]1C)C[C@@H]1C[C@@H](C/C=C(\C)[C@@H](O[C@H]3C[C@H](OC)[C@@H](O[C@H]4C[C@H](OC)[C@@H](O)[C@H](C)O4)[C@H](C)O3)[C@@H](C)/C=C/C=C3\CO[C@@H]4[C@H](O)C(C)=C[C@@H](C(=O)O1)[C@]34O)O2 (tested in a mixture with another compound),–,9.79 µM (active)
O=S(=O)(O)C(F)(F)C(F)(F)C(F)(F)C(F)(F)C(F)(F)C(F)(F)C(F)(F)C(F)(F)F,inactive,–
COP(=S)(OC)Oc1ccc(SC)c(C)c1,–,9.5 µM (active)
COC(=O)c1ccccc1CS(=O)(=O)NC(=O)Nc1nc(OC)cc(OC)n1,inactive,–
Oc1cc(Cl)ccc1Oc1ccc(Cl)cc1Cl,–,29.9 µM (active) and 12.3 µM (active) and 26.1 µM (active)
OCCOc1ccccc1,inactive,–
ClC1C(Cl)C(Cl)C(Cl)C(Cl)C1Cl (stereo not drawn),inactive,–
CC(C)N(C(=O)COc1nnc(C(F)(F)F)s1)c1ccc(F)cc1,–,17.7 µM (active)

# Read-out: Vascular cell adhesion molecule 1 (VCAM1), VCAM1 (gene 7412)
# Experiment: BSK_hDFCGF_VCAM1: BioMAP Diversity Plus: hDFCGF Assay for Vascular cell adhesion molecule 1 (VCAM1) Biomarker Activity (AID 2283065);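 for AC50: VCAM-1 protein level quantified by ELISA after 24 h chemical exposure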
# Conditions: primary human foreskin fibroblasts; actives raise or lower the signal
# In short: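 Human foreskin fibroblast primary cells dosed with chemical, VCAM-1 measured by ELISA at 24 h. Bidirectional curve fitting relative to DMSO as negative control/baseline.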
Compound,outcome,AC50
O=C(O)C(F)(F)C(F)(F)C(F)(F)C(F)(F)C(F)(F)C(F)(F)C(F)(F)F,inactive,–
O=C(Nc1ccccc1)Nc1cnns1,inactive,–
COC(=O)c1ccccc1S(=O)(=O)NC(=O)Nc1nc(C)nc(OC)n1,inactive,–
CCC(C)(C)C(=O)OC1=C(c2ccc(Cl)cc2Cl)C(=O)OC12CCCCC2,–,9.68 µM (active)
O=C1c2ccccc2C(=O)N1SC(Cl)(Cl)Cl,inactive,–
C[C@H]1[C@H](c2ccc(Cl)cc2)SC(=O)N1C(=O)NC1CCCCC1,inactive,–
COC(=O)c1ccccc1S(=O)(=O)NC(=O)N(C)c1nc(C)nc(OC)n1,inactive,–
Oc1ccc(Cl)cc1Cc1ccccc1,–,14.5 µM (active) [middle of 7 runs]

# Read-out: Plasminogen activator inhibitor-1 (PAI1), SERPINE1 (gene 5054)
# Experiment: BSK_hDFCGF_PAI1: BioMAP Diversity Plus: hDFCGF Assay for Plasminogen activator inhibitor-1 (PAI1) Biomarker Activity (AID 2283066)
# Conditions: primary human foreskin fibroblasts; actives raise or lower the signal
# In short: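 Fibroblasts from human foreskin were treated with test chemical. After 24 h, PAI-1 was measured by ELISA. Activity was fitted in both directions relative to DMSO.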
Compound,outcome,AC50
O=C(O)C(F)(F)C(F)(F)C(F)(F)C(F)(F)C(F)(F)C(F)(F)C(F)(F)F,inactive,–
CNC(=O)/C=C(\C)OP(=O)(OC)OC,inactive,–
CC1(c2ccc(Oc3ccccc3)cc2)OC(=O)N(Nc2ccccc2)C1=O (stereo not drawn),inactive,–
O=C(Nc1ccccc1)Nc1cnns1,inactive,–
COP(=S)(OC)Oc1ccc([N+](=O)[O-])cc1,–,6.41 µM (active)
CNC(=O)Oc1cccc(N=CN(C)C)c1,inactive,–
CCCN(CCOc1c(Cl)cc(Cl)cc1Cl)C(=O)n1ccnc1,–,23.9 µM (active)
COC(=O)c1ccccc1S(=O)(=O)NC(=O)Nc1nc(C)nc(OC)n1,inactive,–
Cc1cc(C)nc(NC(=O)NS(=O)(=O)c2ccccc2C(=O)OC2COC2)n1,inactive,–
CCC(C)(C)C(=O)OC1=C(c2ccc(Cl)cc2Cl)C(=O)OC12CCCCC2,–,6.68 µM (active)
CNC(=O)Oc1ccccc1OC(C)C,inactive,–
Clc1ccccc1-c1nnc(-c2ccccc2Cl)nn1,inactive,–
O=C1c2ccccc2C(=O)N1SC(Cl)(Cl)Cl,inactive,–
Cc1[nH]c(=O)n(C(C)(C)C)c(=O)c1Cl,inactive,–
C[C@H]1[C@H](c2ccc(Cl)cc2)SC(=O)N1C(=O)NC1CCCCC1,inactive,–
COC(=O)c1ccccc1S(=O)(=O)NC(=O)N(C)c1nc(C)nc(OC)n1,inactive,–
CCc1ccc(C(=O)NN(C(=O)c2cc(C)cc(C)c2)C(C)(C)C)cc1,inactive,–
CC[C@H](C)[C@H]1O[C@]2(C=C[C@@H]1C)C[C@@H]1C[C@@H](C/C=C(\C)[C@@H](O[C@H]3C[C@H](OC)[C@@H](O[C@H]4C[C@H](OC)[C@@H](O)[C@H](C)O4)[C@H](C)O3)[C@@H](C)/C=C/C=C3\CO[C@@H]4[C@H](O)C(C)=C[C@@H](C(=O)O1)[C@]34O)O2 (tested in a mixture with another compound),–,6.95 µM (active)
O=S(=O)(O)C(F)(F)C(F)(F)C(F)(F)C(F)(F)C(F)(F)C(F)(F)C(F)(F)C(F)(F)F,inactive,20 µM (active) and 48.5 µM (active)
Oc1ccc(Cl)cc1Cc1ccccc1,–,24.5 µM (active) [middle of 6 runs]
COP(=S)(OC)Oc1ccc(SC)c(C)c1,inactive,–
COC(=O)c1ccccc1CS(=O)(=O)NC(=O)Nc1nc(OC)cc(OC)n1,inactive,–
Oc1cc(Cl)ccc1Oc1ccc(Cl)cc1Cl,–,6.96 µM (active) and 8.43 µM (active) and 7.44 µM (active)
OCCOc1ccccc1,inactive,–
ClC1C(Cl)C(Cl)C(Cl)C(Cl)C1Cl (stereo not drawn),inactive,–
CC(C)N(C(=O)COc1nnc(C(F)(F)F)s1)c1ccc(F)cc1,inactive,–
